Targets with a hit are over-represented here; the source holds about 7,900 in all. About 0.6% of all pairs of compound and target were hits. A number with no mark means an inactive call.
Key:
Assay in all cases: log2 fold change, soluble protein after heating vs DMSO (PISA); higher = thermal stabilisation; K562 cells, 10 uM, 30 min; active = over 0.2 and 3.5 SD of the protein, either way, in both replicates (recomputed)
[1] = compound: C#Cc1cccc(Nc2ncnc3cc(OCCOC)c(OCCOC)cc23)c1 [erlotinib]
How it was run: (§1)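 Thermal stability values are relative to control samples and come from duplicates. They are expressed as log2 fold changes. For measurement, K562 cells (2×10^6 cells/mL) received 10 μM compound for 30 min, and aliquots were heated for 3 min over 48°C-58°C, pooled, and extracted at 4°C in PBS with 0.5% NP-40. Soluble protein, the supernatant after 21,000xg for 90 min, was quantified by TMTpro 16plex LC-MS/MS with equalised channel sums.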

[2] = compound: C/C(=N\NC(=O)C1=CC(=CC=C1)S(=O)(=O)N2CCOCC2)/C3=C(C=CC(=C3)Cl)O
How it was run: as §1

[3] = compound: C1=CC(=C(C=C1Cl)C2=NC3=NC=CN=C3C(=N2)NC4=CC=NC=C4)F
How it was run: as §1

[4] = compound: C1=CC(=CC=C1C2=NC3=C(N2)C=C(C=C3)C(=O)N)OC4=CC=C(C=C4)Cl
How it was run: as §1

[5] = compound: C1=CC2=C(C=CC(=C2)/C=C\3/C(=O)NC(=NCC4=CC=CS4)S3)N=C1
How it was run: as §1

[6] = compound: C1=CC2=NC=CN=C2C=C1/C=C/3\C(=O)NC(=O)S3
How it was run: as §1

[7] = compound: C1=CC=C(C=C1)C2=NC(=C(N2)C3=CC=NC=C3)C4=CC(=C(C=C4)Cl)O
How it was run: as §1

[8] = compound: C1=CC=C2C(=C1)C3=NNC4=CC=CC(=C43)C2=O
How it was run: as §1

[9] = compound: C1CCN(C1)C(=O)NC2=CC=CC(=C2)NC3=NC=C(C(=N3)NCCC4=CN=CN4)Br
How it was run: as §1

[10] = compound: C1CN(CCC1(CC2=CC=C(C=C2)Cl)N)C3=NC=NC4=C3C=CN4
How it was run: as §1

UniProt Q86W56, sequence (Q86W56 whole entry, looked up): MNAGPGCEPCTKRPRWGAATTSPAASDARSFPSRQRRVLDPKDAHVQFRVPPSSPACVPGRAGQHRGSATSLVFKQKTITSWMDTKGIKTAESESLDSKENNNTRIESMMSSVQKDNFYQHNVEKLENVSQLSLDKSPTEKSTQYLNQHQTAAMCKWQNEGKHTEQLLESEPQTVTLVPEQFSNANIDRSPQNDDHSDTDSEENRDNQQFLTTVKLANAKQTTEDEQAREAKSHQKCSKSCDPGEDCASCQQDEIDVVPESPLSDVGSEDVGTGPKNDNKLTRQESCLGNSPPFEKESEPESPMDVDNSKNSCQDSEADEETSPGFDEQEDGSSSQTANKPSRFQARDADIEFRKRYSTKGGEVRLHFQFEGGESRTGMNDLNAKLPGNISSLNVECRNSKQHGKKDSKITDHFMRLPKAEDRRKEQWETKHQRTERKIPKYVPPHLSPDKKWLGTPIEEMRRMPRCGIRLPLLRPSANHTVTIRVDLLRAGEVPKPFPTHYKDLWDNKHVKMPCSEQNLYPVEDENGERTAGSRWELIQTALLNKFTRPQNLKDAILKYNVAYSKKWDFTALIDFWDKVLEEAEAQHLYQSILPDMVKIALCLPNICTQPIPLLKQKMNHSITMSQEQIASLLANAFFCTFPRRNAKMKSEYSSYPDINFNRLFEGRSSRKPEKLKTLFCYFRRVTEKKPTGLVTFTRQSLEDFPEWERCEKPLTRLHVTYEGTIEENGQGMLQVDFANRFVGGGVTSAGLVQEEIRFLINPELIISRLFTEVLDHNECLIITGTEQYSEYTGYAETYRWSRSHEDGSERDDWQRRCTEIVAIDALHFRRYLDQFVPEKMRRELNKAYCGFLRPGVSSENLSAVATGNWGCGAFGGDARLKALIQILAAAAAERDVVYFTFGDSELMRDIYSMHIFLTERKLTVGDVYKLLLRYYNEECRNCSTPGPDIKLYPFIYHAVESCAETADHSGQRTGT
UniProt Q92871, sequence (Q92871 whole entry, looked up): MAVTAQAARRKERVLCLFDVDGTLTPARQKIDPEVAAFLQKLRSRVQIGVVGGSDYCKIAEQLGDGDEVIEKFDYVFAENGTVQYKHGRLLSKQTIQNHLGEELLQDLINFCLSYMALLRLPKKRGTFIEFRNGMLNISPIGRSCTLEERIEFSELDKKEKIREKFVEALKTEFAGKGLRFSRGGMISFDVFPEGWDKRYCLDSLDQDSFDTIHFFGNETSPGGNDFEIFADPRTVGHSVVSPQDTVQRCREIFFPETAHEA
UniProt P27986, sequence (P27986 whole entry, looked up): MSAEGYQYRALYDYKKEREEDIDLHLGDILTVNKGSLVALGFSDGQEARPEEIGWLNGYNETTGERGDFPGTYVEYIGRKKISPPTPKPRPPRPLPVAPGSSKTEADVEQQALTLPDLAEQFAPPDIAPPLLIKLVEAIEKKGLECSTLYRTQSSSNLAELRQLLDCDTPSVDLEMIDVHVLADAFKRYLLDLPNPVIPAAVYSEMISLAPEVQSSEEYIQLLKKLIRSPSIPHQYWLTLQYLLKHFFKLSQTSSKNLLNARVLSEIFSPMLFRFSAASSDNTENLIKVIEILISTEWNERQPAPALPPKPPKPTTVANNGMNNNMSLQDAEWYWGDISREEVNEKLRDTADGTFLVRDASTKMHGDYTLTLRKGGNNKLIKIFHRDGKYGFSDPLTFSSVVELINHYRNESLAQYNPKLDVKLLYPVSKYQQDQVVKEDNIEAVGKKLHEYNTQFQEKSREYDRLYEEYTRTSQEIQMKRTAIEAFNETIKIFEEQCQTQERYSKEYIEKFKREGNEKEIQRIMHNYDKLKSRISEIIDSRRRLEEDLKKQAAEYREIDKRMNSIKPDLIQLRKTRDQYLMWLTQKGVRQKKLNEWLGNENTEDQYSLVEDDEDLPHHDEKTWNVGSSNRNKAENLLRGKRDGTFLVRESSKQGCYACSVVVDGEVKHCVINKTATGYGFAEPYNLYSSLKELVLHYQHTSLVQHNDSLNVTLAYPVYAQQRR
UniProt P48426, sequence (P48426 whole entry, looked up): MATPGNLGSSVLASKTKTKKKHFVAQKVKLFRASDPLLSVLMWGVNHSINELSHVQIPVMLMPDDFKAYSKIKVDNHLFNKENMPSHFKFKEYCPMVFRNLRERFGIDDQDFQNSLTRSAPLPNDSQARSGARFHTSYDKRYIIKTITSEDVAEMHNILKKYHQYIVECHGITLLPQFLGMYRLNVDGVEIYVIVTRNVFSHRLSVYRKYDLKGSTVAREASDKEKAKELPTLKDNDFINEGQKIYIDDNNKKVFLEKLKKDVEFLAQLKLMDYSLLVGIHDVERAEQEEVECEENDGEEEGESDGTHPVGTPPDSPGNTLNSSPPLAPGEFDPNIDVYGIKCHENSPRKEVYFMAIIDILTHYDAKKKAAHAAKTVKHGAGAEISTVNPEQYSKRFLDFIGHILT
UniProt P78356, sequence (P78356 whole entry, looked up): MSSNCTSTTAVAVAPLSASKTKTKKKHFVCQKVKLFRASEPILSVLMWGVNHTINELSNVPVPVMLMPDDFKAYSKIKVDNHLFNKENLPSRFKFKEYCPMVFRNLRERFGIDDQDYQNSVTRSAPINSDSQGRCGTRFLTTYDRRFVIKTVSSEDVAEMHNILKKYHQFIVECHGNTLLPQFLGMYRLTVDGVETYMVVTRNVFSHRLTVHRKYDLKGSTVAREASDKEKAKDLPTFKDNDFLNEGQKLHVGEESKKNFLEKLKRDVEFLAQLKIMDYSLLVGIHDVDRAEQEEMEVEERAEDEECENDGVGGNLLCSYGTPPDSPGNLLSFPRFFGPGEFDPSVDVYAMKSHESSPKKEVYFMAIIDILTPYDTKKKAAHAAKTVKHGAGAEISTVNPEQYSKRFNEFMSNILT
UniProt O14974, sequence (O14974 whole entry, looked up): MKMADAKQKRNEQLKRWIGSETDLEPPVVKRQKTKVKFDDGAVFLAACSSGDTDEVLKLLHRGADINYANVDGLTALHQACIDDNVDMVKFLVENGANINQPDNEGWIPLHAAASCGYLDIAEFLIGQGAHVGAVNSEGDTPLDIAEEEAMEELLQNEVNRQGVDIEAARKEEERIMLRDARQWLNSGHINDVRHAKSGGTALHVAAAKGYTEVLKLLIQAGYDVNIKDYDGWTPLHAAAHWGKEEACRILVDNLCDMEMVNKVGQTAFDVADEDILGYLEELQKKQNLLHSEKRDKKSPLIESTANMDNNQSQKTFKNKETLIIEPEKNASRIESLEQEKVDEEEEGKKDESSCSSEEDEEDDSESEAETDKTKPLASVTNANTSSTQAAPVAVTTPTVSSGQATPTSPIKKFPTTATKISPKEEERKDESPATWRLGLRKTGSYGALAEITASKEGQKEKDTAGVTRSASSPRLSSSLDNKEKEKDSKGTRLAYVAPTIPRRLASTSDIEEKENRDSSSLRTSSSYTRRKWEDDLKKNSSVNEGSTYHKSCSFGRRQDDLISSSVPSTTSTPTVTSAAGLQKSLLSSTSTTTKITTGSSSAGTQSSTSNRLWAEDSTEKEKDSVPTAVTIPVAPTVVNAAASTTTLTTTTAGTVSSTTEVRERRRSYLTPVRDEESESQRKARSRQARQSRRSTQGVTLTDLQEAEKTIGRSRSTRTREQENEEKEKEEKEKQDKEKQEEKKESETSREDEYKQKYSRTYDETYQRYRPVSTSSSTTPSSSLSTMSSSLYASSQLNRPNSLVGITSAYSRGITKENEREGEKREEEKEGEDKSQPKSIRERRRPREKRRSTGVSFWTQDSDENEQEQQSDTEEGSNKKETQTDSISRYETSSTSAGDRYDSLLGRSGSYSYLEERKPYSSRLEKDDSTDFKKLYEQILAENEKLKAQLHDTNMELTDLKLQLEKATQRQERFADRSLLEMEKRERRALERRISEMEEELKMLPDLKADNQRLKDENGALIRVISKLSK
UniProt P54619, sequence (P54619 whole entry, looked up): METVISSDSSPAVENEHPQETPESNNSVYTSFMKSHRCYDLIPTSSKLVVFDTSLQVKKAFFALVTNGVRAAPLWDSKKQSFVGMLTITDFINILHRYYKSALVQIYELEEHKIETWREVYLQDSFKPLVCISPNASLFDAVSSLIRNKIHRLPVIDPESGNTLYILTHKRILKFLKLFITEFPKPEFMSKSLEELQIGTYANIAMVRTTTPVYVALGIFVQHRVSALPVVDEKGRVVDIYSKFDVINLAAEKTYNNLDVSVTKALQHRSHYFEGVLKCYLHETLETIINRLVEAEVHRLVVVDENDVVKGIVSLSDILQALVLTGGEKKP
UniProt Q8N4L2, sequence (Q8N4L2 whole entry, looked up): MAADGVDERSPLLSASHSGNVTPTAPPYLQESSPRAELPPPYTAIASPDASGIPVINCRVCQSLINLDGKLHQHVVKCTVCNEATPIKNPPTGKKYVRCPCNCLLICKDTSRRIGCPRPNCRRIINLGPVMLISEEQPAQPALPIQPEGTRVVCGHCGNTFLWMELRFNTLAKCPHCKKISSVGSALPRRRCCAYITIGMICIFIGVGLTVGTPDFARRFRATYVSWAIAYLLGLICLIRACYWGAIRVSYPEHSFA
UniProt Q8TBX8, sequence (Q8TBX8 whole entry, looked up): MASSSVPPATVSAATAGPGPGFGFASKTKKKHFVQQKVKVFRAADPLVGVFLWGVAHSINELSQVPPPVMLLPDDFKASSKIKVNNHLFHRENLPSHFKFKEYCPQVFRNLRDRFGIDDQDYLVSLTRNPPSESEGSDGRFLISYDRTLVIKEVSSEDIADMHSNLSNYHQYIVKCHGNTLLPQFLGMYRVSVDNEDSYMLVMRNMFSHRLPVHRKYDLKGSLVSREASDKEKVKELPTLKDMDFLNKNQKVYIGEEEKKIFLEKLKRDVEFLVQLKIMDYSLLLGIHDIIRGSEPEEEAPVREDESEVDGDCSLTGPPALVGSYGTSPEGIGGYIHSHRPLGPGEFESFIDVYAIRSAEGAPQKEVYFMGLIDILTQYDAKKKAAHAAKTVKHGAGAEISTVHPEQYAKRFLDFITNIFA

Row | Target | log2 fold change [1] | log2 fold change [2] | log2 fold change [3] | log2 fold change [4] | log2 fold change [5] | log2 fold change [6] | log2 fold change [7] | log2 fold change [8] | log2 fold change [9] | log2 fold change [10]
1 | PISD (UniProt Q9UG56) | -0.021 | -0.055 | 0.026 | 0.089 | 0.034 | 0.023 | 0.02 | 0.058 | 0.009 | -0.004
2 | PIP4K2A (UniProt P48426) | 0.172 | 0.028 | 0.075 | -0.058 | -0.065 | 0.287 | 0.108 | 0.076 | 0.162 | -0.013
3 | PRKAB1 (UniProt Q9Y478) | 0.043 | 0.15 | 0.052 | -0.011 | -0.06 | 0.024 | 0.019 | 0.026 | -0.076 | 0.068
4 | PIK3R1 (UniProt P27986) | 0.01 | 0.033 | 0.025 | 0.048 | 0.036 | 0.14 | -0.022 | -0.027 | -0.024 | 0.05
5 | PIP4P2 (UniProt Q8N4L2) | 0.014 | -0.066 | 0.026 | 0.039 | 0.009 | 0.145 | 0.063 | -0.002 | 0.014 | -0.007
6 | PMM1 (UniProt Q92871) | -0.021 | -0.041 | 0.004 | 0.065 | 0.1 | 0.002 | -0.007 | -0.049 | 0.001 | 0.036
7 | PC (UniProt P11498) | -0.037 | 0.101 | 0.117 | 0.056 | 0.047 | -0.042 | 0.042 | 0.031 | -0.022 | 0.012
8 | PPP1R12A (UniProt O14974) | 0.004 | 0.044 | 0.023 | 0.023 | -0.188 | 0 | 0.035 | -0.067 | -0.074 | -0.485 (active)
9 | PDE4DIP isoform 4 (UniProt Q5VU43) | 0.027 | -0.002 | 0.186 | 0.01 | 0.089 | -0.043 | -0.059 | -0.02 | -0.037 | -0.061
10 | PRKAG1 isoform 3 (UniProt P54619) | 0.025 | 0.038 | -0.016 | -0.012 | 0.083 | 0.032 | 0.037 | -0.015 | -0.007 | 0.045
11 | PDIK1L (UniProt Q8N165) | -0.075 | 0.083 | -0.031 | -0.052 | 0.034 | 0.115 | -0.034 | 0.197 | 0.023 | -0.007
12 | PIP4K2C (UniProt Q8TBX8) | 0.482 | -0.063 | 0.023 | -0.129 | 0.059 | 0.575 | 0.139 | 0.21 | 0.493 | -0.025
13 | PIP4K2B (UniProt P78356) | 0.16 | -0.022 | 0.082 | -0.083 | 0.017 | 0.244 | 0.104 | 0.096 | 0.13 | 0.037
14 | PARG (UniProt Q86W56) | 0.063 | 0.067 | 0.034 | -0.015 | 0.063 | 0.059 | 0.043 | 0.063 | -0.079 | -0.071
15 | PHKA2 (UniProt P46019) | -0.077 | 0.029 | 0.041 | -0.008 | -0.011 | 0.041 | -0.028 | -0.026 | 0.004 | 0.004

Reference: the supplement of paper PMC10849652
